The values that follow come from PubChem BioAssay (NCI).

The structures appear in SMILES notation. Values joined by “and” are separate entries in the source; they are usually repeats but may differ in a detail not shown here. Identical values can stand only once. This is part of a sample that, as a whole, favours compounds with a hit. Of some 83,000 tested, about 20% had one in any assay.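 A percent growth of 40 corresponds to 60% growth inhibition; 0 means no net growth; -100 means all cells died. Active threshold: below 10.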 A number with no mark means an inactive call. Active and inactive are the calls of the source.

This assay relates to MDA-MB-468 breast. The experiment in a line: NCI-60 one-dose screen, 48 h (100 = growth as untreated, 0 = no growth, -100 = all killed). To be noted: 10 µM unless noted.
For the molecule `C=C1C(=O)O[C@H]2[C@H]1CC/C(COC(=O)CCCCCCCC(=O)OC/C1=C/CC[C@@]3(C)O[C@H]3[C@H]3OC(=O)C(=C)[C@@H]3CC1)=C\CC[C@@]1(C)O[C@@H]21`, the growth was -21.6% (active).

Consider `O=C(NCCNc1nccc(-c2c(-c3cccc(O)c3)nc3sccn23)n1)c1ccccc1O`, for which the growth is 52%.

For the molecule `Cc1csc(NC(c2ccc(Br)cc2)c2c(C)nc3ccccn23)n1` (stereo not given), the growth was 93.5%.

As to `OC(c1ccccn1)C(O)c1ccccn1` (stereo not given), the growth is 113%.

Turning to `COc1cccc(-c2nn(-c3ccccc3)cc2-c2ccnc(NCCCN)c2)c1`, the growth was 17.4%.

`Oc1cc(O)c2c(c1)O[C@H](c1ccc(O)c(O)c1)[C@@H](O)C2`: the growth was 115%.

As for `COc1ccc(N)c(-c2cc3c(c4c2[nH]c2ccc(OC)cc24)CCCC3)c1`, the growth was 94.5%.

As to `CN1C(=O)N(C)C2Nn3c(s/c(=C\c4ccc(C(F)(F)F)cc4)c3=O)=NC21` (stereo not given), the growth is 98.5%.

Regarding `CN1C(=O)NC(Cc2c[nH]c3c(Cl)cccc23)C1=O` (stereo not given), the growth is 110%.

Regarding `Cn1nc(C(F)(F)F)cc1-c1c[nH]c(OCc2ccc(Cl)cc2)c(-c2ccc(Cl)c(C(F)(F)F)c2)c1=O`, the growth is -17.1% (active).

For the molecule `C#Cc1ccc(-n2c(/C=C/c3cc(OC)c(OC)c(OC)c3)nc3ncccc3c2=O)cc1`, the growth was 3.92% (active).

As for `CCOCC(O)(c1ccc(Cl)cc1)c1ccc(Cl)cc1`, the growth was 102%.

On to `CC(C)C(C)(C)C(=O)C(C)(C)C(C)(C)C`, for which the growth is 90.1%.

For the molecule `C[N+]1(CCC[N+]2(C)C[C@@H]3[C@H](C2)[C@@H]2C=C[C@H]3C2)CCOCC1` (stereo not given in full), the growth was 108%.

For the molecule `CCOc1ccc(C(C[N+](=O)[O-])Sc2ccccc2N)cc1` (stereo not given), the growth was -58.4% (active).

Take `CC(C)(Sc1cc(C(C)(C)C)c(O)c(C(C)(C)C)c1)Sc1cc(C(C)(C)C)c(OC(=O)CCCC(=O)O)c(C(C)(C)C)c1`: the growth is 43.5%.

On to `COc1cc(-c2nc3ccc(-c4nnc(SCC(=O)Nc5ccc(C(=O)/C=C/c6ccc(Cl)cc6)cc5)o4)cc3[nH]2)cc(OC)c1OC`, for which the growth was 93%.

As to `CCC(=O)Oc1c(C)cc(O)c2ccccc12`, the growth was 5.03% (active).

Turning to `C=C1C(=O)O[C@H]2[C@H]1CC/C(CNC(=O)/C=C/c1cccc(OC)c1)=C\CC[C@@]1(C)O[C@@H]21`, the growth is -36.5% (active).

`CC(C)(O)CCl`: the growth was 103%.

As for `Cc1ccc(NC(=O)Nc2nc3ccc([N+](=O)[O-])cc3s2)cc1`, the growth was -15.6% (active).

Regarding `CC(C)(C)n1cc(-c2ccnc(NCCCNS(=O)(=O)c3cccc4ccccc34)c2)c(-c2cccc(F)c2)n1`, the growth was 52.5%.

For the molecule `Clc1ccc(SSc2ccc(Cl)cc2)cc1`, the growth was 95.7% and 95.5%.

As to `Cc1nc(-c2ccccc2)cc2c(O)c(C(=O)N/N=C/Cc3ccccc3)[nH]c(=O)c12`, the growth was 111%.

For `COc1cc(/C=C2\C(=O)ON=C2C)cc(OC)c1OC`, the growth is 107%.

Take `CC(=O)[C@@]1(O)CC[C@H]2[C@@H]3CC[C@@H]4CC(=O)CC[C@]4(C)[C@H]3[C@@H](O)C[C@@]21C`: the growth is 94.6%.

Consider `CCOc1ccc2c(c1)c(C)cc(C)[n+]2CC`, for which the growth was 9.85% (active).

For the molecule `O=C1CCCN1C1CCN2CCCc3cccc1c32` (stereo not given), the growth was 118%.

With `CCO/C=N/C1=C(C#N)C(c2ccc(Cl)cc2)c2sc3c(CC)cccc3c2O1` (stereo not given), the growth is -33.4% (active).

As for `O=[N+]([O-])c1cc(S(=O)(=O)Oc2ccccc2)ccc1Cl`, the growth is -78.1% (active).

Turning to `CCCCNC(=O)c1ccc(OCC)cc1`, the growth was 117%.

As for `Fc1ccc(Nc2ccc3cc(OCCCN4CCOCC4)ccc3n2)cc1F`, the growth is 52.8%.

As to `Cc1nc([N+](=O)[O-])c(Sc2nncc(-c3ccccc3)n2)n1C`, the growth is 29.5%.

In the case of `COc1ccccc1N1CCN(C2=C(Cl)C(=O)c3ncccc3C2=O)CC1`, the growth was -55.3% (active).

Turning to `CCOc1cc(C(C)(C)C)ccc1C1=N[C@H](c2ccc(Cl)cc2)[C@H](c2ccc(Cl)cc2)N1C(=O)N1CCN(CC#Cc2cccc3c2CN([C@@H]2CCC(=O)NC2=O)C3=O)CC1`, the growth was -21.9% (active).

In the case of `C/C(=N\NC(N)=S)c1nnn(-c2ccc([N+](=O)[O-])cc2)c1C`, the growth was 89.3%.

Consider `C=C(C)COC(=O)c1ccccc1C(=O)OCC1(C)CO1` (stereo not given), for which the growth was 108%.

Turning to `O=C1/C(=C/c2ccccc2)CCC/C1=C\c1ccccc1`, the growth was 63.2%.

`COc1cc(Cc2cc(OC)c(O)c(OC)c2)cc(OC)c1O`: the growth is 65.2%.

In the case of `O=C(O)c1ccc(-n2cc(CNc3ccc(F)cc3)c(-c3ccc(C(F)(F)F)cc3)n2)cc1`, the growth is 83.2%.
